# High-throughput results from PubChem BioAssay.
# HT1080 IDH1KD tx = toxicity to HT-1080 IDH1 knockdown cells (counter line); HT-1080 IDH1 knockdown viability, ATP luminescence, 48 h; Potency, µM (titrated, usually from 46.1 µM), for inactives: at the highest dose activity, negative = toxicity, hits mostly cytotoxic; actives 2% (n = 360,000);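 further: 0% = DMSO wells and -100% = cell-free medium wells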
#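 Knockdown cells (IDH1KD HT-1080) received compounds 2 h after plating at 750 cells/well and were kept 48 h at 37 °C in 5% FBS RPMI. A CellTiter-Glo luminescence read gave % activity for curve fitting.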
# KB-3-1 cytotox = kills parental KB-3-1 adenocarcinoma cells. KB-3-1 viability, CellTiter-Glo ATP luminescence, 72 h. Potency, µM (titrated, usually from 46.1 µM), actives largely listed as cytotoxic. actives 1.4% (n = 400,000). AID 1347075; further: nearly all actives have a fitted effect of over 60% in size
#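 Cytotoxicity in the drug-sensitive parental line KB-3-1 was scored as loss of CellTiter-Glo luminescence following 72 h incubation with compound. Values come from curve fitting of normalized concentration-response data.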
# DT40 TDP1 CPT = growth inhibition of DT40 Tdp1-/-;hTDP1 cells with camptothecin (screen for TDP1 inhibitors); chicken DT40 Tdp1-/-;hTDP1 cells + 20 nM CPT, ATP luminescence, 48 h; Potency, µM (series often up to 46.2 µM), without a hit: at the highest dose activity change, negative = growth inhibition, hits mostly inhibitors; actives 12% (n = 420,000); AID 686979; further: nearly all actives have a fitted effect of over 55% in size
#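 Chicken DT40 Tdp1-/- cells complemented with human TDP1, 400 cells/well, exposed to compounds plus 20 nM camptothecin for at least 48 h at 37 C; viability read as ATP content by CellTiter-Glo luminescence.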
# KB-V1 cytotox = KB-V1 MDR subline cytotoxicity; KB-V1 MDR cells viability, CellTiter-Glo, 72 h; Potency, µM (titrated, usually from 46.1 µM), usual class: cytotoxic; actives 3.4% (n = 400,000); AID 1347076; further: nearly all actives have a fitted effect of over 60% in size
#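 Luminescent ATP read-out (CellTiter-Glo, 10 min) measures survival of drug-selected KB-V1 MDR cells after 72 h, 37 degrees C compound exposure. Medium: phenol-red-free DMEM, 10% FBS. Values from fitted concentration-response curves.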
# HT1080NT lethal = kills 2HG-producing HT-1080-NT fibrosarcoma cells; actives 1.6% (n = 360,000); Potency, µM (highest dose often 46.1 µM), inactives show top-dose activity, negative = less viability, most hits filed as cytotoxic; HT-1080-NT fibrosarcoma viability, CellTiter-Glo ATP luminescence, 48 h;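 further: NT is the 2HG producing partner of a matched IDH1 knockdown line; 0% = DMSO-treated cells and -100% = media-only wells without cells; nearly all actives have a fitted effect of over 55% in size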
#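 Luminescent CellTiter-Glo readout after 48 hours of compound exposure at 37 degrees C defined viability of HT-1080-NT cells. Activity was normalized to DMSO wells and cell-free media wells; concentration-response curves were fitted and assigned curve classes.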
# TDP1 cell noCPT = qHTS for Inhibitors of human tyrosyl-DNA phosphodiesterase 1 (TDP1): qHTS in cells in absence of CPT. DT40 Tdp1-/- hTDP1 cells, no CPT, ATP luminescence, 48 h. Potency, µM (doses to about 46.2 µM), for the others: top-dose activity change, negative = growth inhibition, hits mostly inhibitors. actives 15% (n = 420,000). AID 686978, 2013; further: nearly all actives have a fitted effect of over 55% in size
#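 Camptothecin absent (DMSO only). Human TDP1-complemented DT40 knockout cells, 400 cells/well, 37 °C for minimum 48 hr; ATP measured via CellTiter-Glo, 30 min dark incubation, luminescence.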
# Numbers without * were called inactive; i = inactive; ? = inconclusive; nt = not tested or not shown; [ ] = remark or other dose. Compounds with a hit are over-represented: about 19% of the library has one in this group of screens. The call rests on the fitted dose curve; in most records, active means well fitted curve in the direction sought with a large enough effect; inconclusive means small, poorly fitted or top-dose-only effect, or another doubt; inactive means no such curve, though single readings can be large; an effect the other way counts as inactive or inconclusive. Unless noted, on the % scale 0 is the no-effect control and ±100 the full control effect; potency means the concentration at half of the fitted maximal effect.
SMILES,HT1080 IDH1KD tx,KB-3-1 cytotox,DT40 TDP1 CPT,KB-V1 cytotox,HT1080NT lethal,TDP1 cell noCPT
COC(=O)c1ccc(Oc2ccc3nnc(C)n3n2)cc1,2%,i,-5%,i,-2%,-6%
Cc1ccccc1-c1noc(-c2ccc(N3CCN(C)CC3)c([N+](=O)[O-])c2)n1,nt,i,16µM*,i,nt,13µM*
CCOc1ccccc1C(=O)N[C@H](C(=O)OCc1csc(CC(=O)Nc2ccc(C)cc2)n1)C(C)C,?,i,18µM*,i,?,15µM*
N/C(=N\OS(=O)(=O)c1ccccc1)c1ccccn1,13%,i,?,i,8%,?
Cc1cn([C@@H](CCCCNC(=O)OC(C)(C)C)C(=O)NCCCCCCCCCCC(=O)N2CCN(C(=O)OC(C)(C)C)CC2)nn1,?,?,8.2µM*,i,21µM*,7.3µM*
CCCNC(=O)c1ccc2c(c1)N=C(C)c1c(C)ccc(C)c1S2,nt,0.82µM*,nt,?,nt,nt
CCOC(=O)C1(CCOC)CCN(C/C=C/c2ccccc2OC)CC1,-4%,?,10µM*,i,-4%,10µM*
CCOC(=O)C1(CC2CCCCO2)CCN(Cc2nc3ccccc3nc2C)CC1 (stereo not drawn),-3%,i,?,i,?,?
COC(=O)c1ccc(N(CC(=O)NC2CCCC2)C(=O)c2ccc(C)s2)cc1,-3%,i,-8%,i,0%,-11%
Cc1cc2c(c(-c3nc4ccccc4s3)c1)OC(CNC(=O)c1occc1C)C2 (stereo not drawn),nt,nt,19%[9.04 µM],nt,nt,?
Cc1ccc(C(=O)Nc2c(-c3ccccc3)nc3ccccn23)cc1C,nt,i,-6%,i,nt,?
O=C(Nc1cccc(-c2ccc(F)cc2)c1)C1CCCN(Cc2cccnc2)C1 (stereo not drawn),18µM*,i,?,?,?,?
S=C(NCCCN1CCOCC1)N1CCN(c2ccccc2)CC1,2%,i,2%,i,21%,-5%
COc1cc(OC)cc(-c2c(C#Cc3ccsc3)c3cc(-c4ccc5cc[nH]c5c4)ccc3n2C)c1,4%,i,?,i,6%,?
O=c1nc(/C=C/c2ccc(O)c(O)c2)oc2ccccc12,-29%,i,-14%,i,-29%,-29%
CCCSC1=N/C(=C\c2ccc([N+](=O)[O-])o2)C(=O)S1,0%,i,21µM*,i,6%,?
O=C(Nc1ccc2ccccc2c1)c1onc2c1CCCC2,?,i,1%,i,?,?
COc1ccccc1NC(=O)Nc1nn(C)c2cccc(OC)c12,25%,i,15%,i,23%,0%
COc1ccc(S(=O)(=O)CCC(=O)N2CCN(c3cccc(Cl)c3)CC2)cc1,4%,i,18µM*,i,8%,10µM*
COc1ccc(C)cc1S(=O)(=O)N(CC(=O)Nc1cc([N+](=O)[O-])ccc1C)c1ccc(C)c(C)c1,-5%,i,8.2µM*,i,-8%,10µM*
COc1cc(C(=O)N2CCNC(=O)C2CC(=O)Nc2ccc(C)c(C)c2)cc(OC)c1OC (stereo not drawn),nt,i,-1%,?,nt,-18%
COC(=O)c1ccc(C(C(=O)NCc2ccccc2)N(Cc2cccs2)C(=O)c2cnccn2)cc1 (stereo not drawn),-17%,i,?,i,-6%,16µM*
COc1ccc(/C=N/Nc2nc(N3CCCC3)nc(N3CCCC3)n2)c(OC)c1OC,9%,i,-3%,i,5%,-8%
CC(C)[C@H](NC(=O)c1ccc(Cl)cc1)C(=O)Nc1cccc(S(=O)(=O)N2CCOCC2)c1,0%,i,-19%,i,9%,-23%
Cc1cc2cc(CN(Cc3cccs3)C(=S)NCC3CCCO3)c(=O)[nH]c2cc1C (stereo not drawn),-6%,?,?,?,-6%,?
SMILES,HT1080 IDH1KD tx,KB-3-1 cytotox,DT40 TDP1 CPT,KB-V1 cytotox,HT1080NT lethal,TDP1 cell noCPT
COc1ccc(S(=O)(=O)N2CCCCCC2)cc1N(C)S(=O)(=O)c1ccc(C)cc1,-3%,i,?,2.6µM*,0%,13µM*
COc1ccccc1N1C(=O)c2ccc(C(=O)Nc3ccc(C(=O)O)cc3)cc2C1=O,11%,i,0%,i,15%,-1%
CC(=O)N1CCN(c2ccc(NC(=O)c3ccc(C(C)(C)C)cc3)cc2)CC1,?,i,?,?,?,26µM*
Cc1cc(C)nc(NC(=O)c2cc([N+](=O)[O-])cc([N+](=O)[O-])c2)n1,1%,i,-6%,i,-5%,?
Nc1nonc1-n1nnc(C(=O)N/N=C/c2ccco2)c1CSc1ccc(Cl)cc1,9%,i,?,i,7%,?
COc1ccc(-c2nc3c4ccccc4ccn3c2CC2CCCCC2)cc1OC,?,i,?,i,-27%,23µM*
Cc1ccc(Nc2ncc(C(=O)Nc3ccc(F)cc3F)c3ccccc23)cc1Cl,nt,i,16µM*,i,nt,?
CCCCNC(=O)c1nc(-c2ccncc2)oc1-c1ccc(OC(F)(F)F)cc1,2%,i,28%,i,11%,10%
CN(C)CCN(C(=O)C1CCCCC1)c1nc2cc3c(cc2s1)OCCO3,-7%,?,-15%,i,-3%,9.2µM*
Cn1c(=O)oc2cc(S(=O)(=O)N3CCCC(C(=O)N4CCN(c5ccc(F)cc5)CC4)C3)ccc21 (stereo not drawn),nt,i,7.3µM*,i,nt,4.1µM*
COCCNC(=O)CSCc1nc(-c2ccc(SC)cc2)oc1C,3%,?,-21%,9.2µM*,4%,?
COc1ccc(CCNC(=O)CCc2c(C)c3cc4c(C)coc4c(C)c3oc2=O)cc1OC,nt,nt,21µM*,nt,nt,8.2µM*
CCOc1ccc(N2C(=O)C(CC(=O)Nc3ccccc3)N(Cc3ccccn3)C2=S)cc1 (stereo not drawn),?,i,?,?,-26%,?
CCn1cc(C(=O)NCc2ccco2)c(=O)c2cc(F)c(N3CCN(C(=O)c4ccco4)CC3)cc21,-17%,i,21µM*,i,-12%,?
